Measurements from ChEMBL document CHEMBL1961873, “Compounds: GSK PKIS; Assays: Nanosyn kinase panel” (2012).

Columns and labels:
[1] = molecular target: Ribosomal protein S6 kinase alpha-6 (Homo sapiens) (UniProt Q9UK32); settings: at 1 µM;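 also: each value is a mean inhibition of RSK4 from a GSK PKIS panel screen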
[2] = molecular target: T1, Serine/threonine-protein kinase Sgk1 (Homo sapiens) (UniProt O00141); settings: at 0.1 µM
T1 sequence (whole entry): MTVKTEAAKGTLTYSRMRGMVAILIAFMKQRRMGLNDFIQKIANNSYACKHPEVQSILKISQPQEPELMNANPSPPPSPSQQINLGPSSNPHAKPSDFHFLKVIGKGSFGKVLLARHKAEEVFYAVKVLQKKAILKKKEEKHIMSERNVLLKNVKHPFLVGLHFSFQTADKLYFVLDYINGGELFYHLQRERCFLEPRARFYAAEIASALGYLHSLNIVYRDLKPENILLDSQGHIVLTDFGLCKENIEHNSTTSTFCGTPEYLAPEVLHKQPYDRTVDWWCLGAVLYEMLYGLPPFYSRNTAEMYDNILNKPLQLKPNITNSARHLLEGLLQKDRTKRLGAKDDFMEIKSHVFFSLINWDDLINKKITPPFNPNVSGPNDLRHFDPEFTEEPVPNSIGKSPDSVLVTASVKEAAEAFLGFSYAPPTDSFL

[3] = molecular target: T1, Serine/threonine-protein kinase Sgk1 (Homo sapiens); settings: at 1 µM
[4] = molecular target: T2, Serine/threonine-protein kinase Sgk2 (Homo sapiens) (UniProt Q9HBY8); settings: at 0.1 µM
T2 sequence (whole entry): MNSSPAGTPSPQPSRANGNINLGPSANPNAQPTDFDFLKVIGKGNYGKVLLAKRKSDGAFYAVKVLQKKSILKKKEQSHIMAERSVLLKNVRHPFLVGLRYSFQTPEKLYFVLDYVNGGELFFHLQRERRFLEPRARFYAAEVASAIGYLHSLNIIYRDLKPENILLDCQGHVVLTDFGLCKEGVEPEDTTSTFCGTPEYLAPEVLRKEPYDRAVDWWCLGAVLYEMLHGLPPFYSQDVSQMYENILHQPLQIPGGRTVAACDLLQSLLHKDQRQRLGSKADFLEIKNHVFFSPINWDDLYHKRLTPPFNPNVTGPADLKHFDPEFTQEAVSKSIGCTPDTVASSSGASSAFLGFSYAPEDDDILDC

[5] = molecular target: T2, Serine/threonine-protein kinase Sgk2 (Homo sapiens); settings: at 1 µM
[6] = molecular target: T3, Serine/threonine-protein kinase Sgk3 (Homo sapiens) (UniProt Q96BR1); settings: at 0.1 µM
T3 sequence (whole entry): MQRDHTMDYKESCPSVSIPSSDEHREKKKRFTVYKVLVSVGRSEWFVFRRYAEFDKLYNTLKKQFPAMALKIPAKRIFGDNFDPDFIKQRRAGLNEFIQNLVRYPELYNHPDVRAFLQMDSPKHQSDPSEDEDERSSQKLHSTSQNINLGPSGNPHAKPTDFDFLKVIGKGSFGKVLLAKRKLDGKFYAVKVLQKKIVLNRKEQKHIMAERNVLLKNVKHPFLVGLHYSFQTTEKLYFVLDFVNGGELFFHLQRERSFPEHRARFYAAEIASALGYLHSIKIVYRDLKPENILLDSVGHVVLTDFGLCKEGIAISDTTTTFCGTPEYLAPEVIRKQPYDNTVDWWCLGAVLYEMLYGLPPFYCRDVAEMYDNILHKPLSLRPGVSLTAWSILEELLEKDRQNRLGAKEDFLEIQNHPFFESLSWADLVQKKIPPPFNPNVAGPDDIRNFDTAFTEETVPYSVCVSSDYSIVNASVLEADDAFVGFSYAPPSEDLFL

[7] = molecular target: T3, Serine/threonine-protein kinase Sgk3 (Homo sapiens); settings: at 1 µM
[8] = molecular target: 5'-AMP-activated protein kinase catalytic subunit alpha-1 (Homo sapiens) (UniProt Q13131); settings: at 0.1 µM
5'-AMP-activated protein kinase catalytic subunit alpha-1 (Homo sapiens), sequence (Q13131 whole entry, looked up): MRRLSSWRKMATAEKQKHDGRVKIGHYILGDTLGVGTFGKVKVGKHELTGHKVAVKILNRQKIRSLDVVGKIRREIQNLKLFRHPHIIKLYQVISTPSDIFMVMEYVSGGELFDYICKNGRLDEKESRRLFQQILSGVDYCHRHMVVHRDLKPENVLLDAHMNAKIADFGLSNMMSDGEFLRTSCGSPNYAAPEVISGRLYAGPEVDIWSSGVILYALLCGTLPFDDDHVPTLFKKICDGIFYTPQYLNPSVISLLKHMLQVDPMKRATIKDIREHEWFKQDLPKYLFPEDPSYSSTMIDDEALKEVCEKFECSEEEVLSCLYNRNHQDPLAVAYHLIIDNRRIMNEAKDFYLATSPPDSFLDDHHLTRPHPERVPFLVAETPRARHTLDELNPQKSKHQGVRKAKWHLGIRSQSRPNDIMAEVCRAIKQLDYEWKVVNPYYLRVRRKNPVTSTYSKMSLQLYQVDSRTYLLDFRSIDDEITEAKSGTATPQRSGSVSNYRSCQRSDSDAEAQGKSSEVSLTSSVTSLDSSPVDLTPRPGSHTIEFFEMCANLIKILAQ

[9] = molecular target: 5'-AMP-activated protein kinase catalytic subunit alpha-1 (Homo sapiens) (UniProt Q13131); settings: at 1 µM
[10] = molecular target: 5'-AMP-activated protein kinase catalytic subunit alpha-2 (Homo sapiens) (UniProt P54646); settings: at 0.1 µM
5'-AMP-activated protein kinase catalytic subunit alpha-2 (Homo sapiens), sequence (P54646 whole entry, looked up): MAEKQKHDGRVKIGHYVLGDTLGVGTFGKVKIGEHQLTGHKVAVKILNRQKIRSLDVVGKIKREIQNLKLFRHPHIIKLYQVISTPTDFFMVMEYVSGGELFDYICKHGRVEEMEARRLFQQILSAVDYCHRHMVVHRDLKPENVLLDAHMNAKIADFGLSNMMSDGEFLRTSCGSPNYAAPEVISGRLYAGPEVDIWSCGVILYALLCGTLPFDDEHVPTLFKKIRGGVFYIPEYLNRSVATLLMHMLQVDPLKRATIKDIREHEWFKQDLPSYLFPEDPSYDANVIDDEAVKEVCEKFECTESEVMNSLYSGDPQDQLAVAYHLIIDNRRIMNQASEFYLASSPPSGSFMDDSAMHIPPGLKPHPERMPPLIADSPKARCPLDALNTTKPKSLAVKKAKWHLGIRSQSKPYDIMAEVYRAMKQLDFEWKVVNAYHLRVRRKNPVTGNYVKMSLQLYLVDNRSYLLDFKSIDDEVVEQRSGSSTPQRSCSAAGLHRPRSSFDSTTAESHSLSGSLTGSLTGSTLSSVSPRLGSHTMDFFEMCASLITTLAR

[11] = molecular target: 5'-AMP-activated protein kinase catalytic subunit alpha-2 (Homo sapiens) (UniProt P54646); settings: at 1 µM
[12] = molecular target: T4, NUAK family SNF1-like kinase 1 (Homo sapiens) (UniProt O60285); settings: at 0.1 µM
T4 sequence (whole entry): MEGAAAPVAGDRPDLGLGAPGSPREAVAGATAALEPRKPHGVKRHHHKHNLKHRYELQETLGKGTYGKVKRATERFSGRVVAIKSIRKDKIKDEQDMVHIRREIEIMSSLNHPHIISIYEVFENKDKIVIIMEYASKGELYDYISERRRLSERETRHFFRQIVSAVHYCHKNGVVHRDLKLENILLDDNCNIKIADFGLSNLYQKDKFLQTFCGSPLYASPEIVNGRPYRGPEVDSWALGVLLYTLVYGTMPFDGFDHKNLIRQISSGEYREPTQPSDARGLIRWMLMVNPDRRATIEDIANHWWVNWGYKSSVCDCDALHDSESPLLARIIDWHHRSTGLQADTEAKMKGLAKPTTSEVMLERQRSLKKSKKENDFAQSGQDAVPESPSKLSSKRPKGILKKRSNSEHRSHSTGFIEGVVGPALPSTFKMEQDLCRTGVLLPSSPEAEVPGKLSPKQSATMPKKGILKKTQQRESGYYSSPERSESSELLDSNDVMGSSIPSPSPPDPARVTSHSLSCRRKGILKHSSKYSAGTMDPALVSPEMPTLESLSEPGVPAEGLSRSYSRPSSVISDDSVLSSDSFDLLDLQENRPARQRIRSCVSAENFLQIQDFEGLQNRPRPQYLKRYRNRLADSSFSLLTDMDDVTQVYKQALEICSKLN

[13] = molecular target: T4, NUAK family SNF1-like kinase 1 (Homo sapiens); settings: at 1 µM
[14] = molecular target: T5, Serine/threonine-protein kinase BRSK1 (Homo sapiens) (UniProt Q8TDC3); settings: at 0.1 µM
T5 sequence (whole entry): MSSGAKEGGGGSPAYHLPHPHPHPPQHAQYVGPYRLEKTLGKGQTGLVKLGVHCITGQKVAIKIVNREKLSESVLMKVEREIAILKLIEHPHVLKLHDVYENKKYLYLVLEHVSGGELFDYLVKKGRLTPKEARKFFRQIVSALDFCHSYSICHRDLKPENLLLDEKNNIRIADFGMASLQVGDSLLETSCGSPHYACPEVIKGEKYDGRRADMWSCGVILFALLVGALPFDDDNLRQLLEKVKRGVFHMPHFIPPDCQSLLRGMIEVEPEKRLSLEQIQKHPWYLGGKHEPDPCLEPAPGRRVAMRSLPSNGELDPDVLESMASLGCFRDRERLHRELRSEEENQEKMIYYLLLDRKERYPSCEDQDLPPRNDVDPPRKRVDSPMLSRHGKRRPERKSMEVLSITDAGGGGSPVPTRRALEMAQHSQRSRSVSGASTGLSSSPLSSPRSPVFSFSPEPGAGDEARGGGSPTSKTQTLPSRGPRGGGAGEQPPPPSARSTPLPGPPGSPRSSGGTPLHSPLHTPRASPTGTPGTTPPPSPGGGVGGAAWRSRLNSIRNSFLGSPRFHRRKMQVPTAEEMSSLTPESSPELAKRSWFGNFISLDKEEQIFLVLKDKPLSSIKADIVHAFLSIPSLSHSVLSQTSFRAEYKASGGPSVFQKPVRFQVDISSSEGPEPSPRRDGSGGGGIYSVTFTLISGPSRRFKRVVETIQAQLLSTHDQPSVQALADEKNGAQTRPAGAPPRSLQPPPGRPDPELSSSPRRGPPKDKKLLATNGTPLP

[15] = molecular target: T5, Serine/threonine-protein kinase BRSK1 (Homo sapiens); settings: at 1 µM
[16] = molecular target: T6, Serine/threonine-protein kinase BRSK2 (Homo sapiens) (UniProt Q8IWQ3); settings: at 0.1 µM
T6 sequence (whole entry): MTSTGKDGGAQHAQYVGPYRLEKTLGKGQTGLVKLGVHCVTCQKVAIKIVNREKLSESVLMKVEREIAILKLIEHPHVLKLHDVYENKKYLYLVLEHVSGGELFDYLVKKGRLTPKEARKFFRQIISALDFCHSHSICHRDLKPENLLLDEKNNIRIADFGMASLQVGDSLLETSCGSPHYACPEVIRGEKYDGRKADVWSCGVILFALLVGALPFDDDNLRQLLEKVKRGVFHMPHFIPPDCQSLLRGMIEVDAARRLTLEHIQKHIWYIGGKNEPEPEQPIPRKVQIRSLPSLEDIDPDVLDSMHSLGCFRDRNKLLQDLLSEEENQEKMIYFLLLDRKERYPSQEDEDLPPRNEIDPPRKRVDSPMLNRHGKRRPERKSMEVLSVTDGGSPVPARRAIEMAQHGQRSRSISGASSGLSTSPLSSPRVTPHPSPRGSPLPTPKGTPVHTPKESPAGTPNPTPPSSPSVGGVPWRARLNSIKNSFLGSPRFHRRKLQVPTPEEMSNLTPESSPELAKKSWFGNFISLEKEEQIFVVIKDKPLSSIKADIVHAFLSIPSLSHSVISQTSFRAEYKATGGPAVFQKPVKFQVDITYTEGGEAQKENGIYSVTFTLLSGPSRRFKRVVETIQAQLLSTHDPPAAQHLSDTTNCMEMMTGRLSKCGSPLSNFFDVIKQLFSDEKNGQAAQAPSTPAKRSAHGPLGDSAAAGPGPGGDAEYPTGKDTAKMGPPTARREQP

[17] = molecular target: T6, Serine/threonine-protein kinase BRSK2 (Homo sapiens); settings: at 1 µM
[18] = molecular target: Calcium/calmodulin-dependent protein kinase type 1D (Homo sapiens) (UniProt Q8IU85); settings: at 0.1 µM
Calcium/calmodulin-dependent protein kinase type 1D (Homo sapiens), sequence (Q8IU85 whole entry, looked up): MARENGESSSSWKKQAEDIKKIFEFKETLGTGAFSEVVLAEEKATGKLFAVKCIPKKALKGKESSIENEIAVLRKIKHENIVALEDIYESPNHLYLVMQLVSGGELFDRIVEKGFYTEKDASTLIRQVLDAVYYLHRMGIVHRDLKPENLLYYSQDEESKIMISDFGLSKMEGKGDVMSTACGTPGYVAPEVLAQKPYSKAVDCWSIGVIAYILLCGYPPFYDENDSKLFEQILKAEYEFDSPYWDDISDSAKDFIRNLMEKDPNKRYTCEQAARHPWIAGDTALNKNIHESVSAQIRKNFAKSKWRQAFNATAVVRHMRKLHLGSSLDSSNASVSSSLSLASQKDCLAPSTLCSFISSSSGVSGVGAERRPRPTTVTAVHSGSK

[19] = molecular target: Calcium/calmodulin-dependent protein kinase type 1D (Homo sapiens) (UniProt Q8IU85); settings: at 1 µM
[20] = molecular target: Calcium/calmodulin-dependent protein kinase type II subunit alpha (Homo sapiens) (UniProt Q9UQM7); settings: at 0.1 µM;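 also: reported values are averages (mean inhibition of CAMK2A)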
Calcium/calmodulin-dependent protein kinase type II subunit alpha (Homo sapiens), sequence (Q9UQM7 whole entry): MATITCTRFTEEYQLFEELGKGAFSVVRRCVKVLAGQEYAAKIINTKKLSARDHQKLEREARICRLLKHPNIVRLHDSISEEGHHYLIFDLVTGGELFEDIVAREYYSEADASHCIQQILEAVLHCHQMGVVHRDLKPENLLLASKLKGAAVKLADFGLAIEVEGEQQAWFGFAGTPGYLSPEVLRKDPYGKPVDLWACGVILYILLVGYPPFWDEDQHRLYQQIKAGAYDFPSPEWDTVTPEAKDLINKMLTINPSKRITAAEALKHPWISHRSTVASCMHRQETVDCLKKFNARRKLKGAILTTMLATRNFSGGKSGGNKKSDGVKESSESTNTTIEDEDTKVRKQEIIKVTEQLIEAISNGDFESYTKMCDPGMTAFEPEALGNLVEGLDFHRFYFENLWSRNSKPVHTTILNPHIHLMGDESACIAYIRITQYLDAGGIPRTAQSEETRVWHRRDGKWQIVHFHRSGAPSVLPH

Ribosomal protein S6 kinase alpha-6 (Homo sapiens), sequence (Q9UK32 whole entry): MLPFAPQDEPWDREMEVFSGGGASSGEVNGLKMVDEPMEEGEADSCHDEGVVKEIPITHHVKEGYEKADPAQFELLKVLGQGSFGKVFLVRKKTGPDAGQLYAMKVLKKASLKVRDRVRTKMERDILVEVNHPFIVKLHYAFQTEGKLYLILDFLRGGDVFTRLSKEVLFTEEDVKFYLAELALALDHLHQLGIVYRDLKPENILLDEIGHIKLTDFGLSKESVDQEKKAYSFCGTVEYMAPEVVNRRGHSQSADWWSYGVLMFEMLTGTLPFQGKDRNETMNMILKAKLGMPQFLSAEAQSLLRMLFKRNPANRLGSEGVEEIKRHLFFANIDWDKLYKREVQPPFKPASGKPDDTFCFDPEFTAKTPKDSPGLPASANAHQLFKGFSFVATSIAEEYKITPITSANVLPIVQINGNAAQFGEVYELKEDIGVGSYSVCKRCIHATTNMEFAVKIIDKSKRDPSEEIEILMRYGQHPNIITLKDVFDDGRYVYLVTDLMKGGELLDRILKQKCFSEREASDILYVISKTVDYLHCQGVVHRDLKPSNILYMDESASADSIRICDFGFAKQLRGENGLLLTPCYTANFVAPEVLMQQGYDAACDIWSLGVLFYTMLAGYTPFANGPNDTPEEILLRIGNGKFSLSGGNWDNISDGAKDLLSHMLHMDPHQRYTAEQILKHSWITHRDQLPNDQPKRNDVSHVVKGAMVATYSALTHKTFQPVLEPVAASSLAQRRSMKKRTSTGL

Compound	inhibition [1]	inhibition [2]	inhibition [3]	inhibition [4]	inhibition [5]	inhibition [6]	inhibition [7]	inhibition [8]	inhibition [9]	inhibition [10]	inhibition [11]	inhibition [12]	inhibition [13]	inhibition [14]	inhibition [15]	inhibition [16]	inhibition [17]	inhibition [18]	inhibition [19]	inhibition [20]
O=C(Nc1n[nH]c2cc(-c3ccc(F)cc3)ccc12)C1CC1	4.8%	2.59%	3.89%	3.3%	6.36%	3.83%	8.97%	1.21%	4.56%	3.71%	6.01%	0.71%	2.52%	4.68%	26.2%	6.41%	33.5%	0.43%	1.06%	0.76%
CNC(=O)c1cccc(C#Cc2cncnc2Nc2ccc(OCc3cccc(F)c3)c(Cl)c2)c1	0.05%	1.16%	0.62%	-0.28%	0.71%	0.18%	1.41%	0.65%	2.17%	-3.97%	1.89%	0.54%	8.68%	-0.7%	2.56%	1.59%	4.03%	-1.04%	-0.89%	1.34%
COC(=O)Nc1nc2ccc(S(=O)(=O)c3ccc(NC(=O)Nc4cc(C(F)(F)F)ccc4F)cc3)cc2[nH]1	1.27%	3.1%	0.95%	3.28%	0.53%	2.89%	1.57%	1.79%	1.58%	2.21%	3.39%	3.25%	4.84%	3.17%	4.39%	2.33%	2.89%	0.42%	1.45%	3.34%
COc1ccc2c(-c3ccnc(Nc4cccc(OC(F)(F)F)c4)n3)cnn2n1	3.03%	3.35%	2.06%	6.82%	9.02%	5.66%	4.44%	4.09%	7.03%	-7%	5.72%	6.86%	30.7%	-1.42%	3.33%	2.27%	3.88%	0.18%	2.77%	4.78%
NS(=O)(=O)c1ccc(N/N=C2\C(=O)Nc3ccc4ncccc4c32)cc1	55.5%	10.6%	50%	-0.23%	21.3%	1.63%	10.2%	54.8%	82.7%	28.9%	62.2%	79.8%	85.4%	46%	76%	60.4%	80.7%	2.62%	9.02%	2.95%
CCOc1ccc2c(-c3ccnc(Nc4cccc(C(F)(F)F)c4)n3)cnn2n1	-0.99%	1.25%	0.13%	2.25%	0.87%	0.95%	2.4%	2.48%	2.09%	0.22%	2.74%	2.71%	7.44%	1.14%	4.56%	3.01%	2.66%	1%	1.1%	0.19%
